In assay [1] the target is T1, Ephrin type-B receptor 1 (Homo sapiens) (UniProt P54762).
T1 sequence (whole entry): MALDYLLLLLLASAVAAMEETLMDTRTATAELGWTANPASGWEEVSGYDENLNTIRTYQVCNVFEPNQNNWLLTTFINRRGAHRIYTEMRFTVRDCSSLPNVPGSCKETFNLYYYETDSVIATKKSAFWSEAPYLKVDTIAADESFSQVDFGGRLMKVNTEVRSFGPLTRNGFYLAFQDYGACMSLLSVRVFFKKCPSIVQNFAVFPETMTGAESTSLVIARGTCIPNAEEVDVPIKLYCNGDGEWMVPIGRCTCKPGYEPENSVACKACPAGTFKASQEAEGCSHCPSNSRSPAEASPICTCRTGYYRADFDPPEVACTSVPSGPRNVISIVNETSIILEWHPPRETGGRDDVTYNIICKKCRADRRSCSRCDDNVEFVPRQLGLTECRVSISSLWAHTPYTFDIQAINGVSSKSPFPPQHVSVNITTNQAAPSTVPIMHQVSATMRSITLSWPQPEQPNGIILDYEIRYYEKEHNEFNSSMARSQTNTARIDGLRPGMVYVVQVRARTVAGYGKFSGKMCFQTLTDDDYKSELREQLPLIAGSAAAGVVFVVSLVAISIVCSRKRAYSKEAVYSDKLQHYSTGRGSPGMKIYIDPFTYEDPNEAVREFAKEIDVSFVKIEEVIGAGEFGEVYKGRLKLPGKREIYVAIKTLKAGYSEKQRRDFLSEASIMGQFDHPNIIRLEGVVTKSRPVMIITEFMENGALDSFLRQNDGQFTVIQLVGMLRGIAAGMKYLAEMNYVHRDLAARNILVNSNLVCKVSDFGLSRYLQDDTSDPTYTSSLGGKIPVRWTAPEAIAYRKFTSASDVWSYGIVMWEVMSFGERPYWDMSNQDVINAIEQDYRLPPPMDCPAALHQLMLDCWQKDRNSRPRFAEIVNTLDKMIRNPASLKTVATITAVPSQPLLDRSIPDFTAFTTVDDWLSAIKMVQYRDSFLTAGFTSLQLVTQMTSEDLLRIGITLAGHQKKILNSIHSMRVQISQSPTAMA
As to conditions: at 10 µM; call rule not given here.

Assay [2] has as its target T2, Ephrin type-B receptor 2 (Homo sapiens) (UniProt P29323).
T2 sequence (whole entry): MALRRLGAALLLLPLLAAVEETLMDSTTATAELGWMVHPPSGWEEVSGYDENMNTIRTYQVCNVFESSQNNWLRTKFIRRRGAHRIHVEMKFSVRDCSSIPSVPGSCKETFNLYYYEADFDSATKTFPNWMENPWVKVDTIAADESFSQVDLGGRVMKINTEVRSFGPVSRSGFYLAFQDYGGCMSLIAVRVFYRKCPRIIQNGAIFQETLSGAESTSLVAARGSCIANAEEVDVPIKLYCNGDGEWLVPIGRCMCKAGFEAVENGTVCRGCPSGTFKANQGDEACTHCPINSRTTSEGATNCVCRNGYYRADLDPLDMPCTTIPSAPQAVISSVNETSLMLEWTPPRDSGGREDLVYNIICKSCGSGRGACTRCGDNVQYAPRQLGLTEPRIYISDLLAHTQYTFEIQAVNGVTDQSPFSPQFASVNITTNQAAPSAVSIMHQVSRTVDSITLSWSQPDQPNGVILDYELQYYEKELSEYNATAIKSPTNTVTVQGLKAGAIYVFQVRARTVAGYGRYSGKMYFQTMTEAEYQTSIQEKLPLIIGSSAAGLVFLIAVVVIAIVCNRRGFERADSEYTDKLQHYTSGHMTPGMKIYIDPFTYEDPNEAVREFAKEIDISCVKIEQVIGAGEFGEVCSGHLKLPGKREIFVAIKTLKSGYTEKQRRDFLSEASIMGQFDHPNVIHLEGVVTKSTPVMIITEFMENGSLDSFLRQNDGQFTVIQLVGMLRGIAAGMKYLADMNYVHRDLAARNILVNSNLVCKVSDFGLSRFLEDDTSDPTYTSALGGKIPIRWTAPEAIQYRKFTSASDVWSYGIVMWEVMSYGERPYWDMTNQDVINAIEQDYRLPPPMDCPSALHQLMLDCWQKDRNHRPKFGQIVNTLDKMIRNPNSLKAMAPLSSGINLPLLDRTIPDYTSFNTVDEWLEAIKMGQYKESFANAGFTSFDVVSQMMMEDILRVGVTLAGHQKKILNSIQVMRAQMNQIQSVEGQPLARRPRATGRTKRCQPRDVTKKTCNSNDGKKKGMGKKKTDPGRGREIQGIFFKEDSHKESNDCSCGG
The following applies: at 1 µM.

The target of assay [3] is T2, Ephrin type-B receptor 2 (Homo sapiens). The following applies: at 10 µM.
Assay [4] addresses T3, Ephrin type-B receptor 3 (Homo sapiens) (UniProt P54753).
T3 sequence (whole entry): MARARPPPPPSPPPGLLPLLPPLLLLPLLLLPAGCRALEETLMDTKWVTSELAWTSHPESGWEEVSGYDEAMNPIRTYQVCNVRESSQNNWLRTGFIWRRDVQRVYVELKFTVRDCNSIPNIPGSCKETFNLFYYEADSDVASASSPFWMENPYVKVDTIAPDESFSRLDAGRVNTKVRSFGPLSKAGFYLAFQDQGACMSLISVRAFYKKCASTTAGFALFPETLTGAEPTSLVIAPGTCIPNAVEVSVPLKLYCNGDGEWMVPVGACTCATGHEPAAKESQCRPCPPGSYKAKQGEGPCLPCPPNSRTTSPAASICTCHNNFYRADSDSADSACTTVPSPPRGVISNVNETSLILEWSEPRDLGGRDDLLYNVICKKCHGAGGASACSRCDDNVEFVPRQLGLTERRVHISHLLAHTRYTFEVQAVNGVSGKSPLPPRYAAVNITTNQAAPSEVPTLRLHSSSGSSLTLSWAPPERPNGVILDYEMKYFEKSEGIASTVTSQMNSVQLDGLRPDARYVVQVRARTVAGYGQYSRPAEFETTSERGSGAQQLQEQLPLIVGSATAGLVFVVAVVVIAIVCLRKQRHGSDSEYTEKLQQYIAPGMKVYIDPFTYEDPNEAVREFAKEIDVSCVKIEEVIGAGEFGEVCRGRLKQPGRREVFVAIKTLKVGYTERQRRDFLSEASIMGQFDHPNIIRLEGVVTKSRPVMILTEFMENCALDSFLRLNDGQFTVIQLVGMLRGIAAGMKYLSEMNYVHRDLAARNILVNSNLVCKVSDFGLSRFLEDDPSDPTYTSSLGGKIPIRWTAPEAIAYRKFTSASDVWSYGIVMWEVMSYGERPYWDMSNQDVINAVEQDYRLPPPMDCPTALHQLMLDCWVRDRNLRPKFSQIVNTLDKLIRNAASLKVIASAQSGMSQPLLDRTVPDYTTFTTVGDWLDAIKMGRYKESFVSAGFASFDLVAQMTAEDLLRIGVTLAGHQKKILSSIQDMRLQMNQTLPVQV
As to conditions: at 1 µM.

Assay [5] addresses T3, Ephrin type-B receptor 3 (Homo sapiens). The following applies: at 10 µM.
The target of assay [6] is T4, Ephrin type-B receptor 4 (Homo sapiens) (UniProt P54760).
T4 sequence (whole entry): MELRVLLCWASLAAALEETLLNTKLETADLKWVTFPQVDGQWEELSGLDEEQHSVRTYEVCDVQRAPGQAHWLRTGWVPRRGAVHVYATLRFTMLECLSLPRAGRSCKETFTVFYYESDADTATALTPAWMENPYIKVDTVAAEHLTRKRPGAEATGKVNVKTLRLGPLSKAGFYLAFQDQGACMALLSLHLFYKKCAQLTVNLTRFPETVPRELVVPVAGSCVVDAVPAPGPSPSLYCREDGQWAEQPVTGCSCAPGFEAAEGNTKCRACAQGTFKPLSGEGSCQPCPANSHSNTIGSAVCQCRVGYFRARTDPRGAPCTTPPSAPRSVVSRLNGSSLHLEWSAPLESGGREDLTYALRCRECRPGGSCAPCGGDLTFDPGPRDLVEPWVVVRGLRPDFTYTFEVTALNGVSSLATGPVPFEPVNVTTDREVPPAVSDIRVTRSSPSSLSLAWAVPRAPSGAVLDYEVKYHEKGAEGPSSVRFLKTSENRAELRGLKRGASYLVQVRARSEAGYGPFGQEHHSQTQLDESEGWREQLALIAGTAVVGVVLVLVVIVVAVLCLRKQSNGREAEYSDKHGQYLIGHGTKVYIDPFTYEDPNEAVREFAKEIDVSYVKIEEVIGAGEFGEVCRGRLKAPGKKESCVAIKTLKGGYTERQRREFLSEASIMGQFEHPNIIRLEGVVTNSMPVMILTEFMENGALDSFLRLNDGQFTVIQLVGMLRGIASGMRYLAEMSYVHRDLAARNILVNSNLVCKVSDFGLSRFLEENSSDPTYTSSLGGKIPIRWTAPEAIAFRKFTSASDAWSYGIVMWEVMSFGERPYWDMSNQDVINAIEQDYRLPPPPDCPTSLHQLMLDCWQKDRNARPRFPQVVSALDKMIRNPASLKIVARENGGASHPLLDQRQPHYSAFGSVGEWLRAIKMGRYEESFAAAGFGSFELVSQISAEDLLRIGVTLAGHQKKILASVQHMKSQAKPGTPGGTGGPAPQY
As to conditions: at 1 µM.

The target of assay [7] is T4, Ephrin type-B receptor 4 (Homo sapiens). The following applies: at 10 µM.
Assay [8] has as its target Receptor tyrosine-protein kinase erbB-4 (Homo sapiens) (UniProt Q15303). The following applies: at 1 µM.
For assay [9] the target is unchanged. As to conditions: at 10 µM.
In assay [10] the target is Focal adhesion kinase 1 (Homo sapiens) (UniProt Q05397). The following applies: at 1 µM.
Focal adhesion kinase 1 (Homo sapiens), sequence (Q05397 2-1052 limits assumed): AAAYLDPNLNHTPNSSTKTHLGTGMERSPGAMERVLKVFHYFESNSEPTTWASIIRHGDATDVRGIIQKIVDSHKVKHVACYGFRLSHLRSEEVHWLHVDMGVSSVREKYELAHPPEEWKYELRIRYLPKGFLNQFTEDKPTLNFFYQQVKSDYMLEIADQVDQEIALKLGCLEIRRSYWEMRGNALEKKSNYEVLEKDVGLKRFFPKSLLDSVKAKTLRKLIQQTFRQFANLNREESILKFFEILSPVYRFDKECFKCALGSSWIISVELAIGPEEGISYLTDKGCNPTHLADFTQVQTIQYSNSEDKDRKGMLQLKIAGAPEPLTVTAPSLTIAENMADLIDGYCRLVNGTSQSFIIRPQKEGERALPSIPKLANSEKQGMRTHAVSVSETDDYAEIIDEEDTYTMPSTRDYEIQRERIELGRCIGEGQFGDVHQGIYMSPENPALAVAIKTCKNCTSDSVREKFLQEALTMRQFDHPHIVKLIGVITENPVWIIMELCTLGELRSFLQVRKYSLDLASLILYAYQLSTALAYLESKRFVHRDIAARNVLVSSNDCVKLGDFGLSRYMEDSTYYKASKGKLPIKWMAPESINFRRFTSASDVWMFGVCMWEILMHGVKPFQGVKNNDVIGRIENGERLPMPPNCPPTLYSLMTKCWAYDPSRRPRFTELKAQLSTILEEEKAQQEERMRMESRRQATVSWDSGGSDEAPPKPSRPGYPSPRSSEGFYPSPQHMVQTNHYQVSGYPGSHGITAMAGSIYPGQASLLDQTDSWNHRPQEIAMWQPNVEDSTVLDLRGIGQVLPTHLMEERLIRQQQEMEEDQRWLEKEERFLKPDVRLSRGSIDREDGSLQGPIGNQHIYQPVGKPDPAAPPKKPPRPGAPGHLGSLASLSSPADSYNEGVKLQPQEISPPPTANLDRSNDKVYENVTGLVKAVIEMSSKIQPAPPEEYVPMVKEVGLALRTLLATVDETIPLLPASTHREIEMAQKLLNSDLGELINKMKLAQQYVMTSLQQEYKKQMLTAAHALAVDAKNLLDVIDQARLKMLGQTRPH

Receptor tyrosine-protein kinase erbB-4 (Homo sapiens), sequence (Q15303 whole entry): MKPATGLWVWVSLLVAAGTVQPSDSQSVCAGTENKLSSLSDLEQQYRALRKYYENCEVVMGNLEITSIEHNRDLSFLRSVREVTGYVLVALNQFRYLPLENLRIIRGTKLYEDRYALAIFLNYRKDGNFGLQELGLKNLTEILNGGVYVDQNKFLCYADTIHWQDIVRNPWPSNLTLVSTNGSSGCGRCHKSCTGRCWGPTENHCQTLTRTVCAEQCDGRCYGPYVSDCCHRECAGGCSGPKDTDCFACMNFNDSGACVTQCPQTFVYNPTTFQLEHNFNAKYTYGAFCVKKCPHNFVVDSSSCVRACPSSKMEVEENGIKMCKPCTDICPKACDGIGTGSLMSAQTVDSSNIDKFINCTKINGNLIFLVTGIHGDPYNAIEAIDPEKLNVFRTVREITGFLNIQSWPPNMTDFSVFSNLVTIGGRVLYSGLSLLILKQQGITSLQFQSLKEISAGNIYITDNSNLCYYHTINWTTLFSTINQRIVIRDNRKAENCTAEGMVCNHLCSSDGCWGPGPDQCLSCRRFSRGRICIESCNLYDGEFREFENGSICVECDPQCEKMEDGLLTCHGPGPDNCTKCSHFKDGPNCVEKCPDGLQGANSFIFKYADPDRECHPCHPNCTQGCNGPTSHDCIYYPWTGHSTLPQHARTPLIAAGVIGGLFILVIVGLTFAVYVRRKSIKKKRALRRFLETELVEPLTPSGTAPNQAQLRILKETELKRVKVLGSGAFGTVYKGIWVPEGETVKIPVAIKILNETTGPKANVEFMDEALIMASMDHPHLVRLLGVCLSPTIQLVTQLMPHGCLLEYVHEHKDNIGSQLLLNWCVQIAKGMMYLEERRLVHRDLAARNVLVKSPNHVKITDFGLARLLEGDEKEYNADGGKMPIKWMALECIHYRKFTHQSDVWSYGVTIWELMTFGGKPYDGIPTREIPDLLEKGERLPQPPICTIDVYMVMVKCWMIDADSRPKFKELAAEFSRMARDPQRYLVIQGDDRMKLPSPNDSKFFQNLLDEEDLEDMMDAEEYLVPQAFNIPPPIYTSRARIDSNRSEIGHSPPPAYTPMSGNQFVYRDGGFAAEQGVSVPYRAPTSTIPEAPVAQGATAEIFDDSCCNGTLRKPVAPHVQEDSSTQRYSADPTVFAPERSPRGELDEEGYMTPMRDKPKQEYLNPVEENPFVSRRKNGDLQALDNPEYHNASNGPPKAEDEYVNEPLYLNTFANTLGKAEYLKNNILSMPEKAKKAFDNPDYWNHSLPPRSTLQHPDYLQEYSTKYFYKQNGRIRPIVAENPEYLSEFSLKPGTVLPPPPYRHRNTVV

As a reminder, the residual activity is the signal under treatment as a percentage of the control signal. In the case of `O=C(O)c1ccc2c3c1cccc3c(=O)n1c3ccccc3nc21`, the residual activity was 98% in assay [1]; 105% in [2]; 108% in assay [3]; 98% (inactive) in assay [4]; 110% in assay [5]; 102% in assay [6]. Also, the residual activity in assay [7] stood at 100%; in assay [8], 105%; in assay [9] it was 95%; in assay [10], 112%.

The values are drawn from ChEMBL document CHEMBL2218924, “A broad activity screen in support of a chemogenomic map for kinase signalling research and drug discovery” (Biochem J, 2013).
